According to ChEMBL document CHEMBL3988442, “University of Dundee, Small-Polar-MMV Screening Library” (2021):
Out of some 85,000 compounds screened, about 440 (0.52%) showed an effect of 50% or more. This excerpt belongs to a sample that is enriched for strong results.

Experiment: In vitro enzyme assay to detect hydrolysis of chlorophenol red-beta-D-[…] directly proportional to the number of Toxoplasma stably expressing beta-galactosidase
Format: functional, organism-based, Toxoplasma gondii
Parameters: scale not given: in the data most compounds retested in dose-response had high values

Row | Structure (SMILES) | Percent Effect (50 µM) | Percent Effect (10 µM)
1 | CCn1nc(CC(C)C)cc1C(=O)N1CCC(N)C1 (centres undefined) | -11.21% | –
2 | CCC(CNc1ncnc2oc(C)nc12)Cc1ccccc1 (centres undefined) | – | -4.784%
3 | CCN1CC2(CC1=O)CN(Cc1ccoc1)CCN(C(=O)C(C)C)C2 (centres undefined) | – | 73.92%
4 | NS(=O)(=O)c1ccc2c(c1)N(CC(=O)NC1CC1)CC2 | 3.074% | –
5 | CC(C)(C)c1nccc(C2(c3ccccc3Cl)CCNCC2)n1 | – | 94.8%
6 | CCNc1ncc2c(n1)CN(c1cccc(OC)c1)C2=O | – | 76.16%
7 | COc1cc2cc(C(=O)O)n(C)c2c(OC)c1OC | – | -3.347%
8 | NC1CCN(c2ccccc2F)CC1 | -9.36% | –
9 | CC(=O)c1cccc(OCC(=O)Nc2cc(C)on2)c1 | 98.67% | –
10 | Cc1ccc2[nH]c(CN3CCC(O)C3)cc(=O)c2c1 (centres undefined) | -10.62% | –
11 | COc1ccc(CCC(=O)NCCNC(C)=O)cc1 | 21.36% | –
12 | COCCCNc1cc(C)nn2cnnc12 | – | 36.97%
13 | COc1cccc(CO)n1 | -5.543% | –
14 | O=C(C(O)c1ccccc1)N(CCO)Cc1ccsc1 (centres undefined) | 11.77% | –
15 | Cc1ccc(C2COCCN2)o1 (centres undefined) | 3.644% | –
16 | NCCCNS(=O)(=O)c1ccc(Cl)cc1 | -0.1272% | –
17 | CC(C)CCC(=O)N1CCC(C)(CO)C1 (centres undefined) | 58.28% | –
18 | C=C(Br)CN1CCN(CCNC(=O)C2CCC2)CC1 | -27.84% | –
19 | COc1ccc(F)cc1C(=O)N1CCC(CN)CC1 | -0.7009% | –
20 | NCc1cccc(-c2ccccn2)n1 | 73.75% | –
21 | COc1cccc(N2CCC(CNCc3cccc(C#N)c3)C2)c1 (centres undefined) | – | -3.388%
22 | CCOc1ncccc1C(=O)NCC(C)N1CCCC1 (centres undefined) | 52.4% | –
23 | N#CC1CCCN(C(=O)c2cnc3ccccc3c2)C1 (centres undefined) | -3.341% | –
24 | NCC(CO)Cc1ccsc1 (centres undefined) | -1.079% | –

Row | Structure (SMILES) | Percent Effect (50 µM) | Percent Effect (10 µM)
25 | CN(C(=O)CC(N)c1ccccc1)c1cccc(F)c1 (centres undefined) | 3.1% | –
26 | CCCn1ccnc1CNC(=O)CCNS(C)(=O)=O | -5.274% | –
27 | Cc1ccc(C(=O)N2CCN(c3nccs3)CC2)o1 | 7.068% | –
28 | CC(=O)Nc1cc(C2CC2)nn1-c1nc(C)c(C)c(=O)[nH]1 | – | -13.24%
29 | CCN1CCc2nc(NC(=O)c3ccncc3)sc2C1 | 61.16% | –
30 | CCCNc1cc(-c2c[nH]nc2C2CCN(C(=O)C3CCC3)C2)ccn1 (centres undefined) | – | 94.14%
31 | CN1CCC(NC(=O)c2cc3ccccc3s2)C1=O (centres undefined) | 52.45% | –
32 | CC1COCCN1CCNS(C)(=O)=O (centres undefined) | -4.94% | –
33 | NC[C@@H]1CC(=O)N(C2CC2)[C@H]1c1ccncc1 | -2.453% | –
34 | CCN(Cc1nonc1C)C(=O)c1cc(C(F)(F)F)nn1C | – | 29.16%
35 | CN(C)C(=O)CN(C)c1ncc(C(F)(F)F)cc1Cl | 0.3926% | –
36 | NC(=O)NCC1CCCN1 (centres undefined) | 26.88% | –
37 | CNc1ncc2c(n1)CN(CCc1ccccc1)C2=O | – | -25.26%
38 | CC1CCC(N2Cc3nc(N)ncc3C2=O)CC1 (centres undefined) | – | -0.06734%
39 | NCC1Cc2cc(Oc3cc(F)c(CN4CCCC4)c(F)c3)ccc2O1 (centres undefined) | – | 54.73%
40 | O=C(CN1CCCC(c2noc(C3CC3)n2)C1)N1CCCC1 (centres undefined) | – | 4.609%
41 | Cc1ccc(CN(CCCn2ccnc2)Cc2cc(F)ccc2F)s1.O=C(O)CC(O)(CC(=O)O)C(=O)O | – | 64.14%
42 | O=C(c1cc(C2CC2)n[nH]1)N1CCCC(O)(CO)CC1 (centres undefined) | 4.237% | –
43 | CCC(C)Oc1ccc(CNCCNS(C)(=O)=O)cc1Cl (centres undefined) | – | 19.69%
44 | CC(C)OCCN1CCC(O)CC1 | 2.889% | –
45 | CCn1nc(C)c2ncnc(NCCCn3ccnc3)c21 | – | 9.36%
46 | CCOc1ccc(C(=O)N2CCC(N)CC2)cc1 | 56.89% | –
47 | CC(C(=O)N1CCCC1)N1CCN(c2nc[nH]n2)CC1 (centres undefined) | 16.6% | –
48 | N[C@H]1CN(CC(=O)N2CCCCC2)C[C@@H]1C1CC1 | 3.394% | –

Row | Structure (SMILES) | Percent Effect (50 µM) | Percent Effect (10 µM)
49 | CC(=O)NC(C)C(=O)Nc1ccc2ccccc2c1 (centres undefined) | -30.81% | –
50 | CC(Nc1ncnc2c1cnn2C)c1ccncc1 (centres undefined) | 10.45% | –
51 | Cc1c[nH]nc1C1CCN(C(=O)C2CCC2)CC1 | – | 14.73%
52 | CCc1cnc(CNC(=O)NCc2cnn(C)c2)s1 | -4.497% | –
53 | CSCc1cccc(C(=O)N2CCN(CC(C)O)CC2)c1 (centres undefined) | – | -0.6353%
54 | Cc1cc(NC(=O)COC(=O)c2cccc(F)c2)[nH]n1 | 3.257% | –
55 | Nc1nnc(SCc2cn3ccccc3n2)s1 | -6.062% | –
56 | CC(=O)c1ccc(Br)o1 | 1.756% | –
57 | CC(C)C(=O)N1CCN(CCc2ccccn2)CC1 | -1.569% | –
58 | NC1CSc2ccccc21 (centres undefined) | 16.15% | –
59 | CC(C)(C)OC(=O)NCC1CC(N)C1 (centres undefined) | 6.843% | –
60 | CC(C)Nc1cc(-c2c[nH]nc2C2CCN(C(=O)C3CC3)C2)ccn1 (centres undefined) | – | 77.26%
61 | CC(Cn1cccn1)NC(=O)c1cncc(Br)c1 (centres undefined) | 6.883% | –
62 | COCc1nn(Cc2ccccc2Cl)c(=O)o1 | 10.13% | –
63 | Cc1cc(Br)oc1C(=O)NCCOC(N)=O | -2.351% | –
64 | CC(C)CC(NC(=O)c1ccc(Cl)cc1)C(N)=O (centres undefined) | 23.98% | –
65 | Cc1cccc(C(=O)N2C[C@@H](OCc3ccncc3)[C@@H]3OCCC[C@@H]32)n1.O=C(O)C(F)(F)F.O=C(O)C(F)(F)F | – | -3.452%
66 | COCCN(Cc1cccs1)C(=O)CC1CCNC1 (centres undefined) | 11.69% | –
67 | NCCc1n[nH]c(=O)n1-c1ccc2c(c1)OCO2 | -0.07643% | –
68 | Cn1cc([C@@H]2OCCC[C@H]2CN)cn1 | 1.285% | –
69 | COc1ccc(CN2CCCNCC2)cc1 | 13.71% | –
70 | Cc1oc(-c2ccccc2F)nc1C(=O)N(C)C | -3.464% | –
71 | NC1CCN(C(=O)C2CCCC2)C1 (centres undefined) | 2.86% | –
72 | COCC(=O)N1CCN(c2ncnc3cccc(F)c23)CC1 | – | -5.192%

Row | Structure (SMILES) | Percent Effect (50 µM) | Percent Effect (10 µM)
73 | Cc1noc(C)c1CN1CCCC(CS(C)(=O)=O)C1 (centres undefined) | -9.047% | –
74 | Oc1cc(C2CCCCN2Cc2cccs2)nc(-c2ccncc2)n1 (centres undefined) | – | -14.06%
75 | Cc1cc(C(=O)Nc2ccnc(C)c2Cl)cc(O)n1 | 12.01% | –
76 | CC(CCc1ccccc1)NC(=O)CNCCCN(C)C.O=C(O)C(=O)O (centres undefined) | – | -5.52%
77 | CCCn1cnnc1CNC | 0.9072% | –
78 | CN(C)c1ccc(NC(=O)N2CCSCC2)cn1 | -21.27% | –
79 | CCOc1ncccc1C(=O)N1CCCN(C)CC1 | 3.231% | –
80 | CCN(Cc1ccncc1)c1cc(C2CCNCC2)nc(C)n1 | – | 30.82%
81 | CN(Cc1ccccc1)C(=O)CN1CCCC(Cn2cncn2)C1 (centres undefined) | – | -36.27%
82 | CCC(N)c1cnn(CC)c1 (centres undefined) | -19.44% | –
83 | O=C(C1CC1)N1CCC(Oc2cccnc2)C1 (centres undefined) | 1.461% | –
84 | CC(C)NC(=O)C(C)n1cncn1 (centres undefined) | 7.173% | –
85 | CC(=O)Nc1ccc(CN2CCCOC(C)C2)cc1 (centres undefined) | 52.96% | –
86 | O=C(NCCc1cccs1)c1cc[nH]n1 | 7.034% | –
87 | CC(=O)NCc1cccc(OCc2ccccn2)c1 | 53.39% | –
88 | O=C(NCCSC1CCCC1)c1cnccn1 | – | 0.9702%
89 | CN1CCC(NCC(O)c2cccc(OCc3ccccc3)c2)CC1 (centres undefined) | – | 74.89%
90 | CCN(CCO)Cc1ccc(Br)c2cccnc12 | – | 72.7%
91 | Cc1ccc(CN2CCCn3c(nc(Cn4ccnc4)cc3=O)C2)o1 | – | 95.97%
92 | COCc1nn(CC(=O)c2cc(F)ccc2F)c(=O)o1 | 53.45% | –
93 | CN(Cc1ccccc1)C1(C(=O)NC(C)(C)CO)Cc2ccccc2C1 | – | -3.718%
94 | CC(C)(C)CCOc1cnccc1CN | 14.78% | –
95 | COc1ccc(C(=O)NCc2cnn(C)c2C)o1 | -4.523% | –
96 | Cn1nccc1C(=O)NC1Cc2ccccc2C1 | 4.859% | –

Row | Structure (SMILES) | Percent Effect (50 µM) | Percent Effect (10 µM)
97 | CN1Cc2cc(O)ccc2C1=O | 4.771% | –
98 | CCN(CC)c1nc(Nc2cccc(C(C)O)c2)nc2ccccc12 (centres undefined) | – | 95.47%
99 | CCN(C1CC1)S(=O)(=O)c1ccc(OC)c(C(N)=O)c1 | -4.702% | –
100 | O=C(Cc1cccs1)N1CCNCC1 | 1.272% | –
101 | NC1CCC(N2C(=O)CCC2=O)CC1 (centres undefined) | 15.63% | –
102 | CC(=O)NCC(=O)N1CCN(c2ccncc2Cl)CC1 | -5.39% | –
103 | Cc1ccc(-c2cc(C(=O)NCCN3CCOCC3)n[nH]2)s1 | – | 27.02%
104 | CN(Cc1cnn(C)c1)C(=O)CN1CCCC(Cn2cncn2)C1 (centres undefined) | – | 96.23%
105 | CN(C)S(=O)(=O)NCC(O)c1cccc(C(F)(F)F)c1 (centres undefined) | 2.973% | –
106 | Cc1cc(F)ccc1N1CCC(N2C[C@@H](C)[C@@](C)(O)C2)CC1 | – | 24.01%
107 | CN1N=C(C(=O)NCCn2cccc2)CCC1=O | 4.885% | –
108 | CCCN1CCC(CNc2ncccc2F)C1 (centres undefined) | -12.03% | –
109 | Cc1ccc(C(=O)Nc2c(C(=O)N(C)C)nn(C)c2C)cc1 | – | 18.52%
110 | CCC(=O)NC1CCCN(Cc2ccc(NC(C)=O)cc2)C1 (centres undefined) | – | 8.052%
111 | Nc1cc(-c2c[nH]nc2C2CCCCN2C(=O)C2CCCC2)ccn1 (centres undefined) | – | -17.94%
112 | COCCc1noc(C2CNC2)n1 | -4.923% | –
113 | COc1ccc(NC(=O)CN)cc1Cl | 1.653% | –
114 | CCn1ncc(-c2cc(C(F)(F)F)nc(N3CCC(N)CC3)n2)c1C | – | 74.85%
115 | CN(C)C(=O)C1(N)CCCC1 | 3.679% | –
116 | CCCn1nc2c(cc1=O)CN(c1ncnc3sccc13)CC2 | – | 8.636%
117 | CN(C)S(=O)(=O)CCNC1CCCNC1 (centres undefined) | 23.13% | –
118 | COCCn1cc(CNC(=O)NCC(F)F)cn1 | -9.663% | –
119 | Nc1nc(N)nc(CN2CCCC2c2cccs2)n1 (centres undefined) | 61.8% | –
